Screens: PubChem BioAssay, Paczesny and Yang Labs, IUPUI and University of Michigan
ST2 inh: IL1RL1 inhibition; 78,000 tested, 2.3% active; Q01638; inhibition, % for hits at 17 µM; AlphaLISA ST2-Fc/biotin-IL-33 interaction, 1 h; in the data active = inhibition above about 30%
Target sequence (Q01638 whole entry, looked up): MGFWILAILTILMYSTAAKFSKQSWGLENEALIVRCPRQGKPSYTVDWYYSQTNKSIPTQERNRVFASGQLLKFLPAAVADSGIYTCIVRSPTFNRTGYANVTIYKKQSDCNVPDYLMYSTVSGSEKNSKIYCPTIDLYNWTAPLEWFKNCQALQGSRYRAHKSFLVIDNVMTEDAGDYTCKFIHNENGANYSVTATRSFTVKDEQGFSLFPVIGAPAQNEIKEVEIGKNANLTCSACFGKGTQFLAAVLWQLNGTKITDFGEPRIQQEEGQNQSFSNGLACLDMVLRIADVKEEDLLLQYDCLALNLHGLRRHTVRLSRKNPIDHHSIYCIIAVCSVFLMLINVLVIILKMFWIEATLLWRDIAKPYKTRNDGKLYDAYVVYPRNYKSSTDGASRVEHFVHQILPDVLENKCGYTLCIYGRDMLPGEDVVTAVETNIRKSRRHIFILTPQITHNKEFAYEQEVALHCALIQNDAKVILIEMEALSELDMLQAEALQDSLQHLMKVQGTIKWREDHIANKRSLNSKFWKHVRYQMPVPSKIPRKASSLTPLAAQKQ
Active calls of the source: *; i = inactive. This excerpt belongs to a sample that is enriched for hits.

SMILES	ST2 inh
COc1ccc(C=C2C(=O)OC(C)(C(C)(C)C)OC2=O)cc1Br (stereo not given)	i
Fc1ccccc1-c1nnc([C@H]2CCN(Cc3c[nH]c4ccccc34)C2)o1	i
CC(C)c1cc(NCc2cccnc2N2CCCC(O)C2)nc(C(F)(F)F)n1 (stereo not given)	i
CC(=O)c1ccc(NC(=O)c2ccccc2F)cc1	i
CCOC(=O)C(CC)Sc1nc2c(c(=O)n1-c1ccccc1)SCC2 (stereo not given)	i
CSc1cccc(NC(=O)CSc2nc3ccccc3[nH]2)c1	i
COc1ccc2c(c1)CCC1C2CC[C@@]2(C)C1CC[C@@H]2NCCCCCCN1C(=O)CCC1=O (stereo not given in full)	i
Cc1c(NC(=O)c2ccccc2)cccc1[N+](=O)[O-]	i
CCCCOC(=O)C1=C(C)Nc2nnnn2C1c1ccc(OC)cc1 (stereo not given)	i
COc1coc(CN2CCOC(C(F)(F)F)C2)cc1=O (stereo not given)	i
CC(=O)N(C1=C(N2CCCCC2)C(=O)c2ccccc2C1=O)c1cccc(Cl)c1	61%*
COc1ccc(C=Nc2cc(Cl)c(N)c(Cl)c2)cc1	85%*
O=C(Nc1ccc(F)cc1F)c1cc(-c2ccc(Br)cc2)on1	i
COc1cc(/C=C(\C#N)c2nc3ccc(C)cc3[nH]2)cc(OC)c1O	34%*
COc1cc(OC)c(C=C2C(=O)OC3(CCCCC3)OC2=O)cc1Br	i
CCNC(=O)c1cc2c(=O)n3ccccc3nc2n(CCCOCC)c1=N	i
CCN1C(=O)N(CCN(C)C)C(=O)C12CCN(Cc1ccc(SC)cc1)CC2	51%*
O=C(Cn1c(=O)c2sccc2n(Cc2ccc(Cl)cc2)c1=O)NCc1ccco1	i
CCCCNC(=O)c1cc2cc3cc(OC)ccc3nc2s1	i
COc1ccc(Cl)cc1/C=C1\C(=O)N(c2cccc(C(=O)O)c2)N=C1C	i
Cc1nn(-c2ccccc2)c2c1C(c1cccnc1)C(C#N)=C(N)O2 (stereo not given)	i
C=C(C)Cn1c(CCNC(=O)CCC)nc2ccccc21	i
COC(=O)C1=C(NC(=O)c2ccc(Cl)cc2)CCS1	i
CN(CCCn1cccn1)C(=O)C1=NNC(=O)CC1	i
O=C1CCC(C(=O)N2CCC(N3CCSCC3)CC2)CN1CCc1ccccn1 (stereo not given)	i
SMILES	ST2 inh
Cc1nc2ccccc2c2c1C(=O)N(c1cccnc1Cl)C2=O	i
O=C(Nc1ccccc1)c1ccc(S(=O)(=O)N2CCCCC2)cc1	i
c1ccc(Cc2n[nH]c(CSc3ccccc3)n2)cc1	i
Nc1ccc(Nc2ccccc2)c(Cl)c1	44%*
O=C(CN1C(=O)C(=O)c2ccccc21)c1ccccc1	i
CCOCC(=O)Nc1c(C(=O)Nc2cccc(F)c2)oc2ccccc12	i
COC(=O)[C@@H]1Cc2ncn(Cc3ccc(OC)cc3)c2CN1C(=O)c1ccc(OC)cc1	i
CC(C)Cn1cc(C(=O)NC2CCCC2)c2c3ccccc3n(C)c2c1=O	i
CN1CCc2cc(O)c(O)cc2C(c2ccccc2)C1 (stereo not given)	i
O=[N+]([O-])c1ccccc1CN1CCN(Cc2ccccn2)CC1	i
CN(Cc1ccc2nonc2c1)C(=O)CN1CCOc2ccccc2C1	i
COc1ccc2cc3cc(C(=O)NC4CC4)sc3nc2c1	i
CC(C)Sc1nc2c([nH]c3ccccc32)c(=O)n1C	i
O=C1CC(N2CCOCC2)C(=O)N1c1cccc(Cl)c1 (stereo not given)	i
CCN1CCCC(CN(C)C(=O)c2scc3c2OCCO3)C1 (stereo not given)	i
O=C(c1ccc2nc3sc4c(c3c(=O)n2c1)CCCC4)N1CCN(c2ccccc2F)CC1	i
CC1CCc2cc(F)ccc2N1S(=O)(=O)c1ccc([N+](=O)[O-])cc1 (stereo not given)	36%*
Cn1c(=O)c2c(nc3n(Cc4ccccn4)c(C45CC6CC(CC(C6)C4)C5)cn23)n(C)c1=O	i
COc1ccccc1N1C(=O)CC(N2CCN(c3ccc(F)cc3)CC2)C1=O (stereo not given)	i
COc1ccc(C(=O)Nc2nc(-c3cc4ccccc4oc3=O)cs2)cc1OC	38%*
COc1ccc(C(=O)Nc2sc3c(c2C(N)=O)CCCC3)cc1[N+](=O)[O-]	31%*
CCCn1ncc(-c2ccnc(NCc3cnn(CC)c3)n2)c1C	i
COCc1cc(C)n(CC(=O)c2ccccc2)c(=O)c1C#N	i
COc1ccc(-c2cc(=O)c3cc(Br)ccc3o2)cc1OC	31%*
Cc1cccc(N2C(=O)CC(N3CCCCC3)C2=O)c1 (stereo not given)	i
SMILES	ST2 inh
CC1=C[C@@H](CNCCN(C)C)[C@H](C(C)C)C[C@H]1Cc1nnc(C(C)(C)C)o1	i
COCc1ccc(CN2CCCC(CNC(=O)c3cccc(OC)c3OC)C2)o1 (stereo not given)	i
Cc1cccc(NC(=O)CSc2ccc(Cl)cc2)c1C	i
COc1ccc(NC(=O)c2c(F)cccc2F)c([N+](=O)[O-])c1	i
O=C(NCc1ccccn1)C1CCN(C(=O)c2ccc(Cl)cc2)CC1	i
COc1ccc(/C=C2/C(C)=C(C#N)c3nc(N)c(C#N)c(C)c32)c(OC)c1	43%*
Cc1ccc(-c2noc([C@@H]3C[C@H](NC(=O)Nc4cccc(F)c4)CN3C)n2)cc1	i
O=C(Nc1nc(-c2cc3ccccc3oc2=O)cs1)c1cc(=O)c2ccccc2o1	i
CCOc1ccc(NS(=O)(=O)c2ccc(NC(=O)c3ccc(OC)cc3)cc2)cc1	i
COc1cccc(CNc2ccc3c(c2)ncn3C)c1OC	i
O=C1CC2(CCN(Cc3cn(-c4ccccc4)nc3-c3ccncc3)CC2)CN1	i
N#CC1=C(N)Oc2[nH]c(=O)[nH]c(=O)c2C1c1ccc([N+](=O)[O-])s1 (stereo not given)	i
Cc1cccc(CN2C(=O)c3ccccc3Sc3ccc(C(=O)O)cc32)c1	i
CC(=O)c1ccc(NC(=O)c2cc3cc(Br)ccc3oc2=O)cc1	39%*
CCOc1ccc(C(=O)Nc2ccc(Nc3nc(C)cc(Nc4ccc(OC)cc4)n3)cc2)cc1	30%*
Cc1cccc2oc(-c3cccc(N=Cc4cc([N+](=O)[O-])ccc4O)c3)nc12	i
N#Cc1c(NC(=O)c2cc(-c3ccc4c(c3)OCO4)on2)sc2c1CCC2	i
N#C/C(=C\Nc1cccc(C(F)(F)F)c1)c1nc(-c2cc3ccccc3oc2=O)cs1	i
O=C1C2C3CCC(C3)C2C(=O)N1Cc1ccccc1 (stereo not given)	i
O=C(O)C1CC=CCC1C(=O)Nc1ccc2c(c1)OCO2 (stereo not given)	i
Cn1nc(-c2ccc(Cl)cc2)c2cc(C(=O)N3CCN(c4ccccn4)CC3)sc21	i
O=[N+]([O-])c1cccc2c1NC(c1cccc(Cl)c1Cl)C1CC=CC21 (stereo not given)	39%*
Cc1ccnc(NC(=O)CN2C(=O)CCc3cc(S(=O)(=O)N4CCCC4)ccc32)c1	i
NNC(=O)CN1CCN(Cc2ccc3c(c2)OCO3)CC1	i
O=[N+]([O-])C1=Cc2cc(Br)cc(Br)c2OC1c1ccc2c(c1)OCO2 (stereo not given)	60%*
SMILES	ST2 inh
COc1ccc(OC)c(C2C(C#N)=C(N)Oc3n[nH]c(-c4ccc(C)cc4)c32)c1 (stereo not given)	i
Cc1ccc(C(=O)Nc2ccccc2C(=O)O)cc1	i
O=C1CCc2cc(S(=O)(=O)N3CCC(Cc4ccccc4)CC3)ccc2N1	i
CC1CN(C)C(C)c2c1oc1ccc([N+](=O)[O-])cc21 (stereo not given)	43%*
O=C(O)CCC(=O)N1N=C(c2ccccc2)CC1c1ccc(Cl)cc1 (stereo not given)	i
Cc1cc(/C=C2/C(=O)NC(=O)N(c3ccccc3)C2=O)c(C)n1-c1ccc([N+](=O)[O-])cc1	i
O=C1NC(=Nc2ccc(O)cc2)S/C1=C\c1cccc(O)c1	i
CC(=O)Nc1cc(-c2nc3cc(Cl)cc(Cl)c3o2)ccc1C	i
O=C(c1ccc([N+](=O)[O-])cc1)N1CCN(CCO)CC1	i
